Data: PubChem BioAssay AID1986 (Sanford-Burnham Center for Chemical Genomics, 2009)
The campaign covered roughly 290,000 compounds. About 890 (0.31%) were called active. Rule as the data show it: active = inhibition mostly above about 52% (no sharp cut-off); inactive = mostly below about 76%. Only a selection was taken, and actives are over-represented in it overall.

Assay: inhibitors of HIV fusion peptide binding, primary screen, biochemical, uHTS, fluorescence dequenching (AID 1986)
Settings: cell-free peptide binding, 30 min, stronger effect = higher value
[1] = measured here: repeat confirmation average inhibition, at 18.6 µM

Compound	inhibition (at 20 µM)	inhibition [1]
N#Cc1c2nc3ccccc3nc2n2cc(NC(=O)c3ccc(F)cc3)ccc12	76.7% (inactive)	-2.2%
COc1ccc(-c2nn(-c3ccccc3)cc2C(=O)N/N=C/c2ccc([N+](=O)[O-])o2)cc1	55.9% (inactive)	0.9%
S=C(NCCc1ccccc1)NC1CC2CCC(C1)N2Cc1ccccc1 (stereo unspecified)	-0.5% (inactive)	
O=C(COc1ccc(Br)cc1Cl)NC(=S)Nc1ccccn1	-1.1% (inactive)	
O=C(Nc1cc(S(=O)(=O)N2CCCCC2)ccc1O)c1ccccc1NS(=O)(=O)c1ccc(F)cc1	49.5% (inactive)	
O=C1NC(=S)/C(=C\c2ccc(-c3ccccc3Cl)o2)S1	70.7% (inactive)	0.5%
CC(C)OC(=O)CSc1nc(C(C)C)nc2ccccc12	1.3% (inactive)	
O=C(O)c1c2c(nc3ccccc13)/C(=C/c1cccc([N+](=O)[O-])c1)CCC2	2.3% (inactive)	
COc1cc(/C=C2/C(=O)NN(c3ccc(Cl)c(Cl)c3)C2=O)cc([N+](=O)[O-])c1O	50.8% (active)	
CCC(C)NC(=O)COC(=O)c1cccnc1Nc1ccccc1F (stereo unspecified)	0.1% (inactive)	
Cc1ccc(C(=O)N2CCCC(Nc3cccc(F)c3)C2)cc1N1CCNC1=O (stereo unspecified)	0% (inactive)	
Cc1nc2c(C(=O)NCCc3ccccc3Cl)c[nH]n2c(=O)c1Cl	56.9% (active)	
O=C(O)CCCCCNC(=O)c1ccc(C(=O)NCCCCCC(=O)O)cc1	0.3% (inactive)	
Cc1cc(/C=C2/C(=N)N3C(=NC2=O)SN=C3S(C)(=O)=O)c(C)n1-c1ccccc1F	60.2% (active)	
Cc1ccc(NC(=S)N(Cc2ccc(Br)cc2)Cc2ccc(C(=O)O)cc2)cc1C	36.8% (inactive)	
CC(/C=C1\SC(=S)N(CC(=O)O)C1=O)=C\c1ccccc1	35.8% (inactive)	
N#CC(c1ccccc1)C1CCN(Cc2ccccc2)CC1 (stereo unspecified)	0.8% (inactive)	
CCc1nnc(SCC(=O)N2CCCC(N3CCN(c4ccccc4C)CC3)C2)o1 (stereo unspecified)	-0.2% (inactive)	
Cc1ccc(S(=O)(=O)N(CC(=O)Nc2ccccc2C(=O)O)c2ccccc2)cc1	10.7% (inactive)	
CCc1oc2ccccc2c1C(=O)c1cc(Br)c(O)c(Br)c1	57.5% (active)	71.4%

Compound	inhibition (at 20 µM)	inhibition [1]
CN(C)c1ccc(/C=C2\CCCCC2=O)cc1	3.4% (inactive)	
CC(=O)Nc1ccc(S(=O)(=O)N2CCN(S(=O)(=O)N3CCCCC3)CC2)cc1	0.1% (inactive)	
CCOC(=O)c1c(-c2ccc(OC)cc2)csc1/N=C/C1=C(O)CCCC1=O	71.6% (active)	
Cc1ccc(S(=O)(=O)/N=C2/NC(=O)/C(=C\c3cc(Br)cc(Br)c3O)S2)cc1	94.7% (active)	132%
CCNc1nc(-c2cc(C)n(Cc3ccco3)c2C)cs1	59.6% (inactive)	0.3%
Nc1c(C(=O)N/N=C/c2cccnc2)oc2nc(-c3ccccc3)cc(-c3ccco3)c12	32.7% (inactive)	
O=C(COC(=O)CCc1ccc(S(=O)(=O)N2CCOCC2)cc1)NC(=O)NC1CCCCC1	0.6% (inactive)	
COc1ccc(N=Cc2cc(Cc3ccccc3Cl)cc([N+](=O)[O-])c2O)cc1OC	69.3% (inactive)	19.7%
CN(CCc1ccccn1)C1CCCN(S(=O)(=O)c2ccc(F)c(Cl)c2)C1 (stereo unspecified)	-0.2% (inactive)	
Cc1nc(NC(=O)/C=C/c2ccccc2)sc1C(=O)N1CCCCC1	-0.3% (inactive)	
Cc1c(N=C2N=C(NC(=O)c3cccs3)c3ccccc32)c(=O)n(-c2ccccc2)n1C	75.3% (active)	
COc1ccc(/C=C2\N=C(C)OC2=O)cc1OC	0.7% (inactive)	
O=C(O)c1cccc(N2C(=O)/C(=C/c3ccc(SCc4ccc(Cl)cc4)o3)SC2=S)c1	63% (active)	
COCCNC(=S)N1CCN(c2cccc(C(F)(F)F)c2)CC1	-0.5% (inactive)	
O=C(CSc1nnc(-c2ccccc2F)o1)NC1CCCCC1	-0.3% (inactive)	
Cc1cccn2c(=O)c(C=Nc3ccccc3)c(NCCO)nc12	0.3% (inactive)	
COc1cc(C2CC(=O)N(CC(=O)NCC3CCCO3)c3ccccc3S2)cc(OC)c1OC (stereo unspecified)	0.6% (inactive)	
CCOc1ccc2cc(C(=O)NCc3ccccc3)c(=N)oc2c1	0.1% (inactive)	
CN1CC=C2C(C#N)=C(N)C(C#N)(C#N)[C@H](c3cccs3)[C@H]2C1	25.9% (inactive)	
O=C(O)CN1C(=O)/C(=C/c2ccc(SCc3ccccc3)o2)SC1=S	73.1% (active)	105%

Compound	inhibition (at 20 µM)	inhibition [1]
CCc1ccc(N=C2NC(=O)/C(=C/c3ccc(OCC(=O)O)c(OC)c3)S2)cc1	55.1% (inactive)	26.6%
CN(C)c1ccc(/C=C2\N=C(C(C)(C)C)OC2=O)cc1	28.5% (inactive)	
C(=C\c1ccco1)/C1=NN(c2ccccc2)C(c2ccco2)C1 (stereo unspecified)	81.8% (active)	
O=C1/C(=C/c2ccc(N3CCCC3)cc2)NC(=S)N1C1CC1	65.9% (active)	83.2%
Cc1nn(-c2ccccc2)c(Cl)c1/C=C1\SC(=S)N(CCCCCC(=O)O)C1=O	33% (inactive)	
Cc1ccc(N=Cc2c(O)n(-c3nccs3)c(=O)c3ccccc23)c(C)c1	75.3% (active)	103%
Cc1ccccc1NC(=O)CN1C(=O)S/C(=C\c2ccc(-c3cccc(C(=O)O)c3C)o2)C1=O	32% (inactive)	
CSc1cccc(NC(=O)c2nnn(Cc3ccccc3)c2N)c1	-1.1% (inactive)	
Cc1oncc1C(=O)NC1CCCCC1	0.8% (inactive)	
O=c1c2[nH]c3cccc(Cl)c3c2ncn1Cc1ccncc1	0.2% (inactive)	
CCN(CC)S(=O)(=O)c1cc(NS(=O)(=O)c2cccc(C(=O)O)c2)ccc1C	1.4% (inactive)	
CCOc1cc2c(cc1C=O)OC(C)C2 (stereo unspecified)	0.9% (inactive)	
Oc1sc(C=Nc2ccc(F)cc2)c2ccccc12	55% (inactive)	23%
COc1ccc(C2/C(=C(/O)c3ccc(F)cc3)C(=O)C(=O)N2c2ccccn2)cc1OC (stereo unspecified)	0.2% (inactive)	
Cc1ccc(-c2nc3sc(C#N)c(N)n3c(=O)c2C#N)cc1	59.9% (active)	52.2%
Cc1ccc(-c2cc3c(n2-c2ccc(C(=O)O)cc2)CCCC3=O)cc1	9.8% (inactive)	
C(=N\Nc1nc(N2CCCC2)nc(N2CCCC2)n1)/c1ccncc1	-0.1% (inactive)	
COC(=O)c1ccc(CSc2nc3ccccc3[nH]2)o1	1.5% (inactive)	
